ERb SRC1 inh: blocks coactivator binding to human estrogen receptor beta; Q92731; TR-FRET ER-beta LBD / SRC1-Cy5 peptide binding; receptor agonist-loaded with 1 µM estradiol; inhibition, % at 25.6 µM; 86,000 tested, 1.3% active; AID 633;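 active = compounds whose percent inhibition of the receptor-coactivator binding signal exceeds about 50% in the single-dose screen, limit read from the data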
E-sel TNF inh: blocks E-selectin expression induced by TNF alpha | 120,000 tested, 0.71% active | AID 1246 | inhibition, % at 2 µM | HUVEC TNFa-induced E-selectin immunofluorescence, high content;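 active = inhibition above the batch mean plus 3 SD, and confirmed as a hit on visual image review, cut at about 43% in these data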
Calb biofilm kill: kills Candida albicans biofilms; C. albicans biofilm + clotrimazole, Alamar Blue; inhibition, % at 6 µM; 85,000 tested, 0.14% active;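 active = inhibition above 20%; inactive = inhibition below 20%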;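 note: preformed 24 hr biofilms exposed to compound for 48 hr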
cytoskel mod: alters cytoskeleton assembly in HUVEC cells; HUVEC TNFa F-actin phalloidin imaging, high content; inhibition, % at 2 µM; 91,000 tested, 0.18% active;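 active = inhibition above the batch mean plus 3 SD and confirmed as a hit by visual image inspection, cut at about 30% in these data, passing the limit was not always enough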
ERa SRC1 inh: ER-alpha (human) coactivator binding inhibition | P03372 | TR-FRET ER-alpha LBD / SRC-1 peptide, estradiol-bound | inhibition, % at 25.6 µM | 86,000 tested, 1.7% active | AID 629; in the data active = inhibition above about 50%
Target sequence (P03372 whole entry, looked up, the tested form may be a part): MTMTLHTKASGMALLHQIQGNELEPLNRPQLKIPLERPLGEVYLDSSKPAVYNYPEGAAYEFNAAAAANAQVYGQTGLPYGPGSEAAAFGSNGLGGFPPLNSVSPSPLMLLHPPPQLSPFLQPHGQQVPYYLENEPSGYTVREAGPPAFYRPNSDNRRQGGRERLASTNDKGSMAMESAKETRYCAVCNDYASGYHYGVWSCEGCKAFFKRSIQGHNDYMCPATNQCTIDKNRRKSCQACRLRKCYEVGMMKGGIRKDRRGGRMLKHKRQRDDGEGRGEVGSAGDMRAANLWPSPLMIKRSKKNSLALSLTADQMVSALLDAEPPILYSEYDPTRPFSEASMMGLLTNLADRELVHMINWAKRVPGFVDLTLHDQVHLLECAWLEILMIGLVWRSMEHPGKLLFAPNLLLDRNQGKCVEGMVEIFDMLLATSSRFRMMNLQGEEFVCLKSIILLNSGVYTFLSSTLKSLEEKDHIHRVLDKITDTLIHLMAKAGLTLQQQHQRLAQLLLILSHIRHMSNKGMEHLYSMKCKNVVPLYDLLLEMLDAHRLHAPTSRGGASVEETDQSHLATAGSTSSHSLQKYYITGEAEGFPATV
ERa SRC1 pot: ER-alpha (human) coactivator binding potentiation; P03372; TR-FRET ERalpha-LBD/SRC-Cy5 coactivator binding, 2 h; 100 = basal binding, no effect; coactivator binding (% of control), % at 25.6 µM; 86,000 tested, 1.3% active; AID 639; in the data active = activity above about 200%;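 note: binding measured in presence of low estradiol as agonist stimulus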
Numbers stand for hits; [ ] = remark or other dose. Shown are actives, neighbours in structure and some others; about 2.9% of the full set was active somewhere.

For CCOC(=O)c1ccc(N2C(=O)c3n[nH]c(C)c3C2c2ccccn2)cc1 (stereo not given) the results were ERb SRC1 inh inactive, Calb biofilm kill inactive, cytoskel mod inactive, ERa SRC1 inh inactive and ERa SRC1 pot inactive.
Screening Cc1cc(C)cc(-n2ccnc2SCC(=O)O)c1 returned E-sel TNF inh inactive.
Screening Cc1ccc2nc(Nc3nc(-c4ccccc4)cc(=O)[nH]3)nc(C)c2c1 returned E-sel TNF inh inactive and cytoskel mod inactive.
`COC(=O)CCC/C=C1/SCC(NC(=O)c2ccccc2)C1NC(C)=O` (stereo not given) gave E-sel TNF inh inactive.
Screening Cc1cccc(CS(=O)(=O)Cc2ccc(C(=O)NCc3cccs3)o2)c1 returned E-sel TNF inh inactive.
Screening Cn1cc(C(=O)NC2CCCCCC2)c(=O)c2cc(S(=O)(=O)N3CCCC3)ccc21 returned ERb SRC1 inh inactive, E-sel TNF inh inactive, Calb biofilm kill inactive, ERa SRC1 inh 65 and ERa SRC1 pot 232[fluorescence artefact?].
Screening O=C(Cc1ccc(S(=O)(=O)N2CCOCC2)s1)Nc1nc2c(s1)CCCC2 returned ERb SRC1 inh 81[fluorescence artefact?], E-sel TNF inh inactive, Calb biofilm kill inactive, cytoskel mod inactive, ERa SRC1 inh 83 and ERa SRC1 pot inactive.
For CC(NC(=O)CSc1nnc(CC(=O)Nc2ccc(Cl)c(Cl)c2)n1C)c1ccccc1 (stereo not given) the results were ERb SRC1 inh inactive, E-sel TNF inh inactive, Calb biofilm kill inactive, cytoskel mod inactive, ERa SRC1 inh inactive and ERa SRC1 pot inactive.
Screening CCc1ccccc1N(C(=O)c1cccs1)C1C=CS(=O)(=O)C1 (stereo not given) returned ERb SRC1 inh inactive, E-sel TNF inh inactive, Calb biofilm kill inactive, ERa SRC1 inh inactive and ERa SRC1 pot inactive.
Screening O=C(Nc1ccc2oc(-c3cccnc3)nc2c1)c1ccco1 returned ERb SRC1 inh inactive, E-sel TNF inh inactive, Calb biofilm kill inactive, cytoskel mod inactive, ERa SRC1 inh inactive and ERa SRC1 pot inactive.
For C/C(N)=C(/C#N)C(=O)CSc1nnc(Nc2cccc(C)c2C)s1 the results were ERb SRC1 inh 65, Calb biofilm kill inactive, cytoskel mod inactive, ERa SRC1 inh 52[fluorescence artefact?] and ERa SRC1 pot inactive.
For COc1ccc(CCC(=O)NCc2ccco2)cc1 the results were ERb SRC1 inh inactive, E-sel TNF inh inactive, Calb biofilm kill inactive, cytoskel mod inactive, ERa SRC1 inh 58[fluorescence artefact?] and ERa SRC1 pot 212[fluorescence artefact?].
For CC12CCC(c3n[nH]c(=S)nc31)C2(C)C (stereo not given) the results were E-sel TNF inh inactive.
Screening COCCOC(=O)c1c(NC(=O)CN2CCOCC2)sc(C(N)=O)c1C returned ERb SRC1 inh inactive, E-sel TNF inh 72, Calb biofilm kill inactive, cytoskel mod inactive, ERa SRC1 inh inactive and ERa SRC1 pot inactive.
Screening COc1ccc(Br)cc1CN(C)CC(=O)Nc1c(Cl)cccc1Cl returned E-sel TNF inh 68.
For O=C(Nc1cccnc1)c1ccc(S(=O)(=O)N2CCCCCC2)cc1 the results were ERb SRC1 inh inactive, E-sel TNF inh inactive, Calb biofilm kill inactive, ERa SRC1 inh 52[fluorescence artefact?] and ERa SRC1 pot inactive.
`COC(=O)c1ccc(OC)c(CSc2nnc(-c3ccc(C)cc3)o2)c1` gave ERb SRC1 inh inactive, Calb biofilm kill inactive, ERa SRC1 inh inactive and ERa SRC1 pot 455[fluorescence artefact?].
Screening COc1cccc(-n2c(C)c(C(C)=O)c(C(C)=O)c2C)c1 returned ERb SRC1 inh inactive, E-sel TNF inh inactive, Calb biofilm kill inactive, cytoskel mod inactive, ERa SRC1 inh inactive and ERa SRC1 pot inactive.
c1coc(-c2nn3c(-c4ccco4)nnc3s2)c1 was read as ERb SRC1 inh 55, Calb biofilm kill inactive, cytoskel mod inactive, ERa SRC1 inh 58[fluorescence artefact?] and ERa SRC1 pot inactive.
COc1cc2c(cc1OC)C(c1cccs1)N(C(=S)NC(C)C)CC2 (stereo not given) was read as E-sel TNF inh inactive.
COC(=O)c1ccc(NC(=O)CN2C(=O)CSC2=O)cc1 was read as ERb SRC1 inh inactive, E-sel TNF inh inactive, Calb biofilm kill inactive, cytoskel mod inactive, ERa SRC1 inh inactive and ERa SRC1 pot 319[fluorescence artefact?].
`COc1ccccc1CNC(=O)/C=C/c1ccc(S(=O)(=O)N2CCOCC2)cc1` gave E-sel TNF inh inactive.
For CN1C(=O)C2(C(C#N)=C(N)Oc3c2oc(CO)cc3=O)c2ccccc21 (stereo not given) the results were ERb SRC1 inh inactive, E-sel TNF inh inactive, Calb biofilm kill inactive, cytoskel mod inactive, ERa SRC1 inh inactive and ERa SRC1 pot inactive.
`NC(=O)c1ccc([N+](=O)[O-])cc1SCc1ccccc1` gave ERb SRC1 inh 53[fluorescence artefact?], E-sel TNF inh inactive, Calb biofilm kill inactive, cytoskel mod inactive, ERa SRC1 inh inactive and ERa SRC1 pot inactive.
For Cc1cc(NC(c2cccnc2)c2ccc3cccnc3c2O)no1 (stereo not given) the results were ERb SRC1 inh inactive, E-sel TNF inh inactive, Calb biofilm kill inactive, cytoskel mod inactive, ERa SRC1 inh inactive and ERa SRC1 pot inactive.
For Cc1cc(NC(=O)c2c(F)cccc2F)n(-c2nc3ccccc3[nH]2)n1 the results were ERb SRC1 inh inactive, Calb biofilm kill inactive, cytoskel mod inactive, ERa SRC1 inh inactive and ERa SRC1 pot inactive.
For Cc1ccc(-c2nn3c(C)nnc3s2)cc1NC(=O)c1ccc(-c2cccc(Cl)c2)o1 the results were ERb SRC1 inh inactive, E-sel TNF inh inactive, Calb biofilm kill inactive, cytoskel mod inactive, ERa SRC1 inh 66 and ERa SRC1 pot inactive.
For O=S(=O)(/N=C(\Sc1ccc(Cl)cc1)c1ccccc1)c1ccccc1 the results were ERb SRC1 inh 55.2[fluorescence artefact?], Calb biofilm kill inactive, cytoskel mod inactive, ERa SRC1 inh 77.3 and ERa SRC1 pot inactive.
Cc1cccc(S(=O)(=O)N(CC(=O)Nc2ccccc2C)Cc2ccco2)c1 was read as ERb SRC1 inh inactive, E-sel TNF inh inactive, Calb biofilm kill 39, cytoskel mod inactive, ERa SRC1 inh inactive and ERa SRC1 pot inactive.
COC(=O)c1cc(OC)c(OC)cc1NC(=O)c1oc2ccccc2c1C was read as ERb SRC1 inh inactive, E-sel TNF inh inactive, Calb biofilm kill inactive, cytoskel mod 32, ERa SRC1 inh inactive and ERa SRC1 pot inactive.
Screening N#Cc1cccc(S(=O)(=O)NCC(=O)OCC(=O)c2ccc[nH]2)c1 returned E-sel TNF inh inactive.
Screening CCCNC(=S)N(Cc1ccccc1)Cc1nc2ccccc2c(=O)[nH]1 returned E-sel TNF inh inactive.
For COCCNC(=O)c1ccc(CS(=O)(=O)c2ccc(C)cc2)o1 the results were ERb SRC1 inh inactive, Calb biofilm kill inactive, cytoskel mod inactive, ERa SRC1 inh inactive and ERa SRC1 pot inactive.
`CCN(CC)S(=O)(=O)c1cccc(-c2cn3cc(C)ccc3n2)c1` gave ERb SRC1 inh inactive, E-sel TNF inh inactive, Calb biofilm kill inactive, cytoskel mod inactive, ERa SRC1 inh inactive and ERa SRC1 pot inactive.
`O=C(NCc1ccccc1)c1cccc(NS(=O)(=O)c2cccc3cccnc23)c1` gave E-sel TNF inh inactive.

Bioassay records deposited in PubChem BioAssay by several laboratories.
